Source: PubChem (several laboratories)
Fh CTSL1 inh: counter-screen for PFM18AAP inhibitors: inhibitors of F. hepatica cathepsin L1. AID 1906. inhibition, % at 5.96 µM. 0.49% of 300,000 active. recombinant F. hepatica cathepsin L1, Z-Leu-Arg-MCA fluorescence;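 active = inhibition above the mean of all tested compounds plus 3 SD, set per screening campaign, cut at about 17% in these data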;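 also: 0% = plate median of test compound wells and 100% = 1 µM Z-Phe-Ala-diazomethylketone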
HNF4A DNA FP: change in binding of human HNF4 alpha to DNA; P41235; activity change, % at 10 µM; 0.3% of 360,000 active; AID 1224865; HNF4a-FITC DNA binding, fluorescence polarization, 1 h; in the data active = activity change above about 30%, passing the limit was not always enough
Target sequence (P41235 whole entry, looked up): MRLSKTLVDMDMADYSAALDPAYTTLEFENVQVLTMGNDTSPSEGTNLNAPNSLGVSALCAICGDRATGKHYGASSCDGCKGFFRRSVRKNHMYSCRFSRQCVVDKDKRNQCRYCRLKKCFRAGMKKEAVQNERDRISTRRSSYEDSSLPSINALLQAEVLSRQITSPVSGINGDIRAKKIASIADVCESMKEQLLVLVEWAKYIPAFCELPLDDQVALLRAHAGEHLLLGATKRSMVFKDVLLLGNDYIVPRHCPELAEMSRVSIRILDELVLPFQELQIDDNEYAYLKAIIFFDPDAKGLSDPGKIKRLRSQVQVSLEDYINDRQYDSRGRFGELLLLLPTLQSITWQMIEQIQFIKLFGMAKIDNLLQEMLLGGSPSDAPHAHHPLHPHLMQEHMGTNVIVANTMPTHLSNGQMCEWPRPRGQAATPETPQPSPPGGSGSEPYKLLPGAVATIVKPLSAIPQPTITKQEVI
PHOSPHO1 inh: blocks human PHOSPHO1 phosphatase activity; Q8TCT1; recombinant PHOSPHO1, absorbance phosphatase assay; inhibition, % at 13.3 µM; 1.1% of 290,000 active; in the data active = inhibition above about 60%
Rpn11 inh: Rpn11 (human) deubiquitinase inhibition; 0.59% of 360,000 active; human 26S proteasome, Ub4-pepOG fluorescence polarization; 20S core pre-blocked with epoxomicin; inhibition, % at 20 µM; O00487;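 active = inhibition at 20 µM, scaled to each plate's controls, above about 33%, limit read from the data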
CendR NRP1 mod: modulators of CendR peptide binding to human neuropilin-1; O14786; FAM-RPARPAR peptide binding to NRP-1, fluorescence polarization; inhibition, % at 25 µM; 0.85% of 360,000 active; AID 602438;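 active = inhibition or corrected inhibition above about 18%, plus a signal ratio from 0.5 to 1.5, limit read from the data, passing the limit was not always enough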
TPT1 inhibitor: C. albicans TPT1 enzyme inhibition | recombinant caTPT1, FP RNA substrate dephosphorylation | inhibition, % at 5 µM | 0.81% of 300,000 active | AID 1962;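 active = inhibition above the mean of all tested compounds plus 3 SD, set per screening campaign, cut at about 24% in these data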;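 also: plate controls were DMSO alone for no effect and ferristatin control at 100 nM for full effect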
Starred values were filed as active, the others as inactive; / = no result given. Rows were chosen to be rich in hits. Some 3.3% of all compounds tested hit in one or more screens of this group.

SMILES | Fh CTSL1 inh | HNF4A DNA FP | PHOSPHO1 inh | Rpn11 inh | CendR NRP1 mod | TPT1 inhibitor
CC(=O)Nc1ccc(NC(=O)C(C)n2nc([N+](=O)[O-])c(Br)c2C)cc1 (centres undefined) | 0.3 | 1.8 | 63.3* | -4.0 | -0.5 | -1.7
CCN1CCc2c(sc(NC(=S)NC(=O)c3ccccc3)c2C#N)C1 | -0.6 | 9.2 | -21.7 | 19.1 | -38.4 | 28.3*
O=C1CCCN1CCC(=O)N1CCCC(CO)(Cc2ccccc2)C1 (centres undefined) | 4.8 | -5.2 | 27.3 | 2.7 | 4.6 | -4.0
Cn1c(C2CCCN2C(=O)OC(C)(C)C)n[nH]c1=S (centres undefined) | -0.9 | -1.0 | 97.1* | -7.5 | -8.3 | -5.7
COc1ccc(-c2noc(CN(C)C(=O)Nc3ccccc3)n2)cc1 | 0.2 | -1.7 | 34.2 | 2.4 | -2.7 | -1.8
CCN1CCC(O)(C(C(=O)OC)c2ccccc2)CC1 (centres undefined) | / | -1.2 | / | -1.7 | 6.6 | /
C[C@@H](C(=O)Nc1ccc(SC(F)F)cc1)N1C(=O)C2CCCCC2C1=O (some centres undefined) | / | -1.1 | / | -0.1 | 21.6* | /
COc1ccc(N(Cc2cc3cccc(C)c3[nH]c2=O)C(=O)C2CCCO2)cc1 (centres undefined) | 3.2 | 2.9 | 6.3 | -7.7 | 2.4 | -3.9
Cc1ccc(N/N=C2/CCCNC2=O)cc1 | -0.5 | 0.0 | 93.0* | 3.8 | 1.3 | -7.5
Cc1ccnc(NC(=O)CCC(=O)N(CC(=O)NC2CCCCC2)Cc2ccccc2)c1 | -2.2 | 4.2 | -7.9 | -0.7 | 31.0* | 1.4
CCC(=O)N1N=C(c2cccs2)CC1c1ccco1 (centres undefined) | 0.3 | -1.5 | 20.8 | -1.5 | 40.4* | -7.7
CC(=O)C1=C(C)OC(N)=C(C#N)C1c1cc([N+](=O)[O-])ccc1Cl (centres undefined) | -1.1 | 1.1 | 3.2 | -0.6 | 7.8 | 3.1
CCC(=O)Nc1cccc(NC(=S)NC(=O)c2ccccc2)c1 | -0.8 | 3.0 | 9.8 | -7.5 | -5.4 | -3.4
COc1ccc(S(=O)(=O)C(C#N)c2nc3ccccc3nc2N2CCCCC2)cc1 (centres undefined) | 1.9 | 2.0 | 99.8* | -29.2 | -9.1 | -37.7
CN(c1ccccc1)S(=O)(=O)c1cccc(C(=O)OCC(=O)NCc2ccco2)c1 | -0.2 | 0.2 | 65.8* | 3.4 | -8.2 | 2.6
N#C/C(=C\c1cc([N+](=O)[O-])c(N2CCOCC2)cc1N1CCOCC1)c1nc2ccccc2[nH]1 | 4.9 | -4.9 | -6.1 | -2.9 | -7.7 | -5.0
CC(C)c1ccc(O)c(NC(=O)c2ncn[nH]2)c1 | 16.8* | 2.6 | 10.5 | 3.0 | -14.3 | 2.6
CCOc1cc(/C=C(\C#N)C(=O)Nc2ccccn2)ccc1O | 2.3 | 3.0 | 30.5 | 18.9 | -22.4 | 10.3
CCCNC(=O)c1cc(C2CCCCN2C(=O)c2cc(F)ccc2C)on1 (centres undefined) | / | -1.3 | / | -5.6 | -5.1 | /
Cc1ccc(C2/C(=C(/O)c3cnn(-c4ccccc4)c3C)C(=O)C(=O)N2CCN2CCOCC2)o1 (centres undefined) | -0.3 | 3.3 | 29.9 | 4.5 | -6.9 | -0.3
COc1cc(/C=N/n2c(=S)[nH]nc(C)c2=O)cc([N+](=O)[O-])c1O | 0.6 | -0.1 | 64.2* | -4.5 | 4.3 | -2.4
COc1ccc(NC(=O)Nc2ccc(C(=O)N3CCOCC3)cc2)cc1OC | -3.1 | 3.1 | 26.3 | -3.1 | 4.6 | -3.0
CC1(C(=O)NS(=O)(=O)C2CC2)CCN(C(=O)c2cccc(OC(F)(F)F)c2)C1 (centres undefined) | / | 0.6 | / | 3.0 | -2.2 | /
Cc1ccc(-c2nc(C=Nc3ccc(O)cc3)c(O)o2)cc1 | / | 4.7 | 17.5 | -5.5 | -39.2 | /
O=C(NCc1ccccc1)C(c1cc2ccccc2o1)n1c(=O)c(-c2ccco2)nc2ccccc21 (centres undefined) | / | 36.6* | / | / | -89.6 | /
SMILES | Fh CTSL1 inh | HNF4A DNA FP | PHOSPHO1 inh | Rpn11 inh | CendR NRP1 mod | TPT1 inhibitor
CNC(=O)OCc1ncn(-c2ccccc2)c1COC(=O)NC | / | -3.4 | / | 6.3 | 3.7 | /
COc1ccc(N(C(=O)c2ccncc2)S(=O)(=O)c2cccc([N+](=O)[O-])c2)cc1 | -0.8 | -2.3 | -45.1 | 5.4 | 18.9* | 1.7
CCN(CC)c1ccc2nc3c4ccccc4c(=O)cc-3oc2c1 | / | / | 23.3 | / | / | /
Cc1cccc(NS(=O)(=O)c2ccc(C(=O)NCC3CCCO3)cc2)c1C (centres undefined) | 0.1 | 1.3 | 60.6* | 1.3 | 15.4 | -0.9
Cc1ccc(C2=NN(C(=O)CCl)C(c3cccs3)C2)o1 (centres undefined) | 17.5* | 1.7 | -1.8 | 5.1 | -17.3 | -1.4
O=C(N/N=C/c1ccc(N2CCCCC2)o1)c1ccccc1 | 5.4 | 1.5 | 0.3 | 4.2 | -2.2 | 3.7
COc1cc(CNC(C)(C)CO)cc(Br)c1OCc1ccc(Cl)cc1Cl | -2.9 | 1.3 | -6.9 | 1.3 | 6.3 | -0.3
CC(C)(C)C1=C(C#N)C(c2ccc3c(c2)OCO3)C(C#N)=C(N)O1 (centres undefined) | 2.9 | -1.5 | -27.7 | -1.4 | 3.7 | -0.3
O=C(O)Cc1sc(Nc2ccccc2)nc1-c1ccc(Cl)cc1 | 2.3 | 1.4 | -97.9 | 8.4 | -5.4 | -3.1
Cc1ccc(C(=O)NCCCc2ccccc2)c(C)c1 | -2.0 | 2.2 | 43.9 | -3.8 | 21.9* | 1.9
COc1c(S(=O)(=O)N2CCN(C(=O)c3ccco3)CC2)ccc(Cl)c1Cl | -0.6 | 2.1 | / | 2.1 | 3.5 | 0.9
Cc1c(NC(=O)C2CC(c3cccc(Br)c3)=NO2)c(=O)n(-c2ccccc2)n1C (centres undefined) | 17.0* | 1.7 | 38.9 | 1.8 | 3.9 | -4.3
CC(=O)Nc1ccc(S(=O)(=O)N2CCN=C2SCc2cccnc2)cc1 | -2.4 | -1.2 | 5.9 | -8.2 | 28.6* | -2.5
NC(=O)c1ccsc1NC(=O)c1ccc(S(=O)(=O)N2CCCCC2)cc1 | 37.2* | 6.0 | -4.5 | -0.4 | -17.4 | -0.3
Cc1ccc2cc(C(c3nnnn3Cc3ccccc3)N3CCN(c4ccccc4)CC3)c(=O)[nH]c2c1 (centres undefined) | 3.0 | 0.2 | -43.5 | -5.7 | -4.9 | -0.5
CSc1ccccc1NC(=O)CN(C)C(=O)COc1cccc2cccnc12 | / | -5.7 | / | -4.1 | 27.4* | /
Cc1cc(NC(=O)/C(C#N)=C/c2ccc(-c3cccc(C(F)(F)F)c3)o2)n(-c2ccccc2)n1 | -1.2 | 24.9 | -9.4 | 35.1 | -34.2 | 10.0
O=C(CSc1nnc(Cc2cccs2)n1CCc1ccccc1)N1CCCc2ccccc21 | -5.7 | 4.5 | 66.4* | 5.9 | -3.6 | -0.4
Cc1ccc(S(=O)(=O)NCCS(=O)(=O)N2CCN(c3ccccc3)CC2)cc1 | 6.2 | 3.1 | 38.8 | 7.0 | 5.4 | -1.1
